Laboratory results taken from ChEMBL document CHEMBL3988442, “University of Dundee, Small-Polar-MMV Screening Library” (2021).

How the values were obtained:
[1] = biological target: T1, Aspartate--tRNA(Asp/Asn) ligase (Mycobacterium tuberculosis (strain ATCC 25618 / H37Rv)) (UniProt P9WFW3); assay: Assay for Asp RNA synthetase-1 from Mycobacterium tuberculosis; assay type: functional; design: scale not given: direction of the effect not stated beside the values; conditions: 30 µM; also: in the data most compounds retested in dose-response had high values
T1 sequence (whole entry): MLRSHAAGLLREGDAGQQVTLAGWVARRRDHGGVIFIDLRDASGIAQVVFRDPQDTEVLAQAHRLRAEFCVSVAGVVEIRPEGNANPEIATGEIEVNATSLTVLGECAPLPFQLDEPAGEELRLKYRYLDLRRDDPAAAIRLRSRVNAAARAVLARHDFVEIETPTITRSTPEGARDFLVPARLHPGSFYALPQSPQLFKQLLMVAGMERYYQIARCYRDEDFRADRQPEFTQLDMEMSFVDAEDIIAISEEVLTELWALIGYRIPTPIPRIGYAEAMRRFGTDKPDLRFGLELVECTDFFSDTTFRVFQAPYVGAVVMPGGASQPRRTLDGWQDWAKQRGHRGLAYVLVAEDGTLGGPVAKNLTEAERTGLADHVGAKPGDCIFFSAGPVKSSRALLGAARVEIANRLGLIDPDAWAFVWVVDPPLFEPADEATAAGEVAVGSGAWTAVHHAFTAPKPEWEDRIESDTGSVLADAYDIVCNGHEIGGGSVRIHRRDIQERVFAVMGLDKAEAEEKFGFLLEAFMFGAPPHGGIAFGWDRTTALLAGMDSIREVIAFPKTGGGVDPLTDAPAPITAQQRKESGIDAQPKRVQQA

[2] = biological target: Shiga toxin 2 (Escherichia coli O157:H7) (UniProt P09385+P09386); assay: E. coli 0.157:H7 Shiga Toxin SOP - stx2 screening assay; assay type: functional; design: scale not given: direction of the effect not stated beside the values; conditions: 30 µM

| Structure (SMILES) | Percent Effect [1] [%] | Percent Effect [2] [%] |
| --- | --- | --- |
| CC(C)C(=O)NCCNc1nccc(-c2cc(C(=O)O)ccn2)n1 | 0.977 | -4.31 |
| Cc1nn(C)c2c(NCc3ccccc3F)nc(C3CC3)nc12 | 12.5 | -20.5 |
| Cc1nc(C)n(CC2CCCN(c3ncnc4c3CCC4)C2)n1 (centres undefined) | 2.14 | 15.3 |
| CC(C)=CCN(C)C1CCCN(Cc2noc(C)n2)C1 (centres undefined) | 3.23 | 25.2 |
| COc1cccc2c1ccn2CCC(=O)NCCCC(=O)O | -1.42 | -21 |
| c1cc2n(n1)CC(CNCc1ccc(OC3CCCCC3)nc1)CN2 (centres undefined) | -3.37 | -39.3 |
| C=Cn1ncc(CN2C[C@@H]3CCCN3C[C@@H]2Cc2ccccc2)c1C | -6.18 | 2.92 |
| Cc1nn(C)c2c(N3CCN(C(=O)c4ccccc4)CC3)ncnc12 | 0.348 | -28.7 |
| O=C(C1COCCO1)N1CCN(Cc2ccc3c(c2)CCO3)CC1 (centres undefined) | 1.71 | 8.81 |
| COc1ccc(C2CC(=O)Nc3c2nc2n3CCCC2)cc1OC (centres undefined) | 0.342 | 0.28 |
| CC(C)c1nc(CC(=O)Nc2nc(CN3CCCCCC3)cs2)cs1 | -0.836 | -37.6 |
| CC(O)CN1CCC(CNCc2ccccc2Br)CC1 (centres undefined) | 1.21 | -20.4 |
| COc1ncccc1C(=O)N1CC[C@H]2C[C@@H](C)O[C@@H]2C1 | -1.34 | -45 |
| CC(C)NC(=O)N1CCC(n2ccc(C(F)(F)F)n2)CC1 | -2.88 | -0.886 |
| CC1CCCN(C(=O)c2csc(S(N)(=O)=O)c2)CC1 (centres undefined) | 0.324 | -19.1 |
| O=C(N1CCCO1)[C@@]12CCO[C@@H]1CCN(Cc1ccccc1)C2 | -1.34 | -5.88 |
| CC(C)CN(C)c1ccc(C(=O)N2CCCC2c2cnn(C)c2)cn1 (centres undefined) | -2.28 | 21 |
